From PubChem BioAssay AID463254 (National Center for Advancing Translational Sciences (NCATS), 2010)
The whole screen tested about 330,000 compounds, of which about 40 (0.01%) were called active. A call without a number means that no potency is given here. The sample holds actives, similar compounds and a random draw of the others, so the mix is not that of the screen. Calls come from the whole dose curve; as a rule, active = well fitted inhibition curve with a large enough effect; inconclusive = small, poorly fitted or top-dose-only effect, or effect the other way; inactive = flat fitted curve, though single readings scatter.
Potency is the fitted concentration of half-maximal effect.

Each compound was assayed against Ubiquitin carboxyl-terminal hydrolase 2 (Homo sapiens) (UniProt O75604) (assay: qHTS Assay for Inhibitors of Ubiquitin-specific Protease USP2a Using CHOP2 as the Reporter). Details: USP2 core, Ub-CHOP2 coupled fluorogenic reporter, 485/531; series mostly up to 38.3 µM.
Chain of Ubiquitin carboxyl-terminal hydrolase 2 (Homo sapiens) (O75604 whole entry, looked up): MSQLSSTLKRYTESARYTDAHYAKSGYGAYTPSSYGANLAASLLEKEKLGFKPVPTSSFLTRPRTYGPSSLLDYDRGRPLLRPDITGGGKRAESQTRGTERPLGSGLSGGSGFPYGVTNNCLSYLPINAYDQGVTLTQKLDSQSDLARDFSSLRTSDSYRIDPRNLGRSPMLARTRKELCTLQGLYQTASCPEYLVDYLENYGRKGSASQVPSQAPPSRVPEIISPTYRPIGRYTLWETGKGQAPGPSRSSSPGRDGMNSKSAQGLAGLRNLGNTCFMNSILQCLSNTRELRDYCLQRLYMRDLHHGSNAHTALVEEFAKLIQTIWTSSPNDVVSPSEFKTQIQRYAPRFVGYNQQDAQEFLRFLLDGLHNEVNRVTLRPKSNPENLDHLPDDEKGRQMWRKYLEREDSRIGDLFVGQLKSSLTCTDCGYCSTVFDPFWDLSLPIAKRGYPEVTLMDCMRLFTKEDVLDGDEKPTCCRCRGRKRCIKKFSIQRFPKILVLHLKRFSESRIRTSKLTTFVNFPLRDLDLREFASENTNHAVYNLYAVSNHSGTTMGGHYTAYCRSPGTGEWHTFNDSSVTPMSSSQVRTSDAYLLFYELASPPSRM
How it was run: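 Cell-free coupled assay: 10nM USP2 core preincubated 30min RT with compound in Tris-HCl pH 8.0/CaCl2/CHAPS buffer, then 25nM Ub-CHOP2 and 25nM reporter substrate; fluorescence (Ex 485/Em 531) read after 60min RT, normalized to NEM inhibition, concentration-response curves fitted.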
In the case of `Cc1ccc(C)c(CSc2nc(-c3ccco3)nc3c2c(=O)n(C)c(=O)n3C)c1`, the activity change, negative = inhibition is reported as “inactive”. For `COc1ccc(NC(=O)CN2C(=O)C(c3ccccc3)=NC23CCCCCC3)cc1OC`, the activity change, negative = inhibition was “inactive”. For `CN(C)/C=C(/C(=O)c1ccc(Cl)cc1)S(=O)(=O)c1ccccc1`, the activity change, negative = inhibition was “inactive”. For `CC(C)(CNC(=O)c1cc(=O)[nH]c2ccccc12)N1CCOCC1`, the activity change, negative = inhibition was “inactive”. With `CC(c1ccco1)N(C(=O)Nc1ccccc1)C1CCCCC1` (centres undefined) the activity change, negative = inhibition was “inactive”. `O=C1C2C3C=CC(C3)C2C(=O)N1c1ccc(S(=O)(=O)Nc2nccs2)cc1` (centres undefined) was tested, and the activity change, negative = inhibition was “inactive”. With `CC(=O)N[C@@H](C)C(=O)N1CCC(n2nccc2NC(=O)CCCc2ccccc2)CC1` the activity change, negative = inhibition was “inactive”. `CCCCOC(=O)c1ccc(NC(c2ccc(C)cc2)P(=O)(OC)OC)cc1` (centres undefined) was tested, and the activity change, negative = inhibition was “inactive”. For `CCNC(=O)c1sccc1-n1cccc1`, the activity change, negative = inhibition was “inactive”. For `O=C(NNS(=O)(=O)c1ccc(F)cc1)c1cnccn1`, the activity change, negative = inhibition was “inactive”. With `COC(=O)c1cccc([N+](=O)[O-])c1CS(=O)(=O)c1ccc(C)cc1` the activity change, negative = inhibition was “inactive”. In the case of `CC(C)C(C)(C#N)NC(=O)CSc1nncn1-c1ccccc1` (centres undefined), the activity change, negative = inhibition is reported as “inactive”. With `C=CCn1cc(Cl)cc(C(=O)Nc2ccccc2)c1=O` the activity change, negative = inhibition was “inactive”. `COC(=O)c1ccc(OC(=O)c2nn(C)cc2Cl)c(OC)c1` was tested, and the activity change, negative = inhibition was “inactive”. With `Cc1nc2nc(COc3ccccc3)[nH]n2c(=O)c1C` the activity change, negative = inhibition was “inactive”. `CCCCN(Cc1ccccc1)C(=O)C1CCN(Cc2sccc2C)CC1` was tested, and the activity change, negative = inhibition was “inactive”. With `COc1ccccc1/C=C/CN1CCC(CO)(Cc2ccccc2)CC1` the activity change, negative = inhibition was “inactive”. With `O=C(Nc1cc(N2CCOCC2)ncn1)NC1(C(F)(F)F)Oc2ccc(Cl)cc2O1` (centres undefined) the activity change, negative = inhibition was “inactive”. With `COc1cc(N/C=C2\CC(=O)NC(C)=C2C#N)cc(OC)c1OC` the activity change, negative = inhibition was “inactive”. With `Cc1cccc(OCC(O)CN2CCN(CCN3C(=O)c4cccc5cccc(c45)C3=O)CC2)c1C` (centres undefined) the activity change, negative = inhibition was “inactive”. `CCCC(C)C(=O)NCc1ccncc1` (centres undefined) was tested, and the activity change, negative = inhibition was “inactive”. `O=C(CCS(=O)(=O)c1ccccc1Cl)Nc1ccc(S(=O)(=O)Nc2ncccn2)cc1` was tested, and the activity change, negative = inhibition was “inactive”. In the case of `O=c1[nH]c(=S)[nH]c2[nH]c(=S)[nH]c12`, the activity change, negative = inhibition is reported as “inactive”. With `Fc1ccccc1CNC(=S)Nc1ccc(Cl)cc1` the activity change, negative = inhibition was “inactive”. In the case of `Cc1ccc(NS(=O)(=O)c2ccc3c(c2)CC(=O)N3)cc1Cl`, the activity change, negative = inhibition is reported as “inactive”. With `CCOC(=O)c1cc(-c2ccc(Cl)s2)nc2c1c(C)nn2C` the activity change, negative = inhibition was “inactive”. With `COc1ccc(C(=O)NCC2CCCCC2)cc1S(=O)(=O)N1CCCC1` the activity change, negative = inhibition was “inactive”. `COc1ccc(-c2[nH]ncc2CN(Cc2nccn2C)C(C)C)cc1F` was tested, and the activity change, negative = inhibition was “inactive”. In the case of `Cc1nc(NC2=NC(C(=O)Nc3ccc(Cl)cc3)CC(=O)N2)nc2ccccc12` (centres undefined), the activity change, negative = inhibition is reported as “inactive”. With `COc1ccc(C(CC(=O)Nc2ccc(C)cc2)NC(=O)C(F)(F)F)cc1` (centres undefined) the activity change, negative = inhibition was “inactive”. For `Cc1cc(N2CCN(c3ccc(F)cc3)CC2)n2ncnc2n1`, the activity change, negative = inhibition was “inactive”. With `C[C@@]12C(=O)N(c3cccc(Br)c3)C(=O)N1[C@H](c1ccc(Cl)cc1)[C@@H]1C(=O)N(C3CCCCC3)C(=O)[C@@H]12` the activity change, negative = inhibition was “inactive”. With `CCC(C)N1CC(=O)N2Cc3[nH]c4ccccc4c3C[C@H]2C1=O` (some centres undefined) the activity change, negative = inhibition was “inactive”. `O=S(=O)(NC1CCN(S(=O)(=O)c2ccc3c(c2)OCCO3)CC1)c1c(F)cccc1F` was tested, and the activity change, negative = inhibition was “inactive”. In the case of `CN(C)CCCNc1c2c(c(C#N)c3nc4ccccc4n13)CCC2`, the activity change, negative = inhibition is reported as “inactive”. `COc1ccc(C2COC(=O)C2=N)c(NC(=O)c2ccccc2)c1` (centres undefined) was tested, and the activity change, negative = inhibition was “inactive”. `CC1(C)CC(=O)c2cc(OCC(=O)NCC3CCCO3)ccc2O1` (centres undefined) was tested, and the activity change, negative = inhibition was “inactive”. In the case of `O=[N+]([O-])C(=c1ccc2c(c1)N1C3=C(CCCC3)CC3CCCCC31N=2)[N+](=O)[O-]` (centres undefined), the activity change, negative = inhibition is reported as “inactive”. With `COc1ccccc1/C=C/C(=O)OCC(=O)NC1CCCCCC1` the activity change, negative = inhibition was “inactive”. `CCOc1ccc(NS(=O)(=O)c2ccc(C(=O)NC3CCN(Cc4ccccc4)CC3)cc2)cc1` was tested, and the activity change, negative = inhibition was “inactive”. In the case of `COC(c1ccccc1)(c1ccccc1)C(Oc1nc(C)cc(C)n1)C(=O)O` (centres undefined), the activity change, negative = inhibition is reported as “inactive”. With `Cc1c(-c2nn(C)c(=O)c3ccccc23)oc2ccc(F)cc2c1=O` the activity change, negative = inhibition was “inactive”. For `C#CCOCCOCCOCCNc1nc(N2CCN(C(=O)CCCCCCCCCCNC(=O)[C@H](CCCCN)n3cc(C)nn3)CC2)nc(N2CCN(C(=O)CCCCCCCCCCNC(=O)[C@H](CO)n3cc(CCCSC)nn3)CC2)n1`, the activity change, negative = inhibition was “inactive”. For `C/C(=N\NC(=O)NC1CCCCC1)c1ccc(OC(F)F)cc1OC(F)F`, the activity change, negative = inhibition was “inactive”. With `Cc1cc(NS(=O)(=O)c2ccc(NC(=O)c3cccnc3)cc2)nc(C)n1` the activity change, negative = inhibition was “inactive”. `CCCN(CC(=O)NC(=O)NC1CCCCC1)CC(=O)Nc1cc(Cl)ccc1Cl` was tested, and the activity change, negative = inhibition was “inactive”. In the case of `CCCCCCCCn1c2c(c(=N)c3c1CCC3)CCCC2`, the activity change, negative = inhibition is reported as “inactive”. For `C#CCOCCOCCOCCNc1nc(N2CCN(C(=O)CCCCCCCCCCNC(=O)[C@H]([C@@H](C)CC)n3cc(CCCCN=C(N)N)nn3)CC2)nc(N2CCN(C(=O)CCCCCCCCCCNC(=O)[C@H](CO)n3cc(CCCSC)nn3)CC2)n1`, the Potency was 6.31 µM (active). With `C[C@@H]1C[C@@H]2O[C@H]2/C=C\C=C\C(=O)Cc2c(Cl)c(O)cc(O)c2C(=O)O1` the activity change, negative = inhibition was “inactive”.
